The source of these data is PubChem BioAssay (Tox21).

Structures are written as SMILES. Inconclusive results are not listed. Entries that show only a call come without a potency. Calls of active or inactive are those of the source. Calls follow the shape of the dose curve; as a rule, active = well fitted cell-killing curve with a large enough effect in the repeat runs; inconclusive = weak or mixed curves; inactive = flat fitted curve, though single readings scatter.
Potency is read from the fitted curve at half-maximal effect.

A short description of this assay: qHTS assay to identify small molecule antagonists of the estrogen related receptor (ERR) signaling pathway - cell viability counter screen (AID 1224818).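 Also: viability measured after 17.5 h of compound exposure.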 The conditions noted are these: ERR reporter cell line viability counter screen; series mostly up to 46.1 µM. Summed up: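 ERR cells, 2,000/well; 6 h settle at 37 C/5% CO2; compound pin transfer (DMSO); 17.5 h at 37 C; CellTiter-Fluor, 30 min, fluorescence read.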
A general note: Quantitative high-throughput screening tests each substance at several concentrations.
Consider `CN1C2CCC1CC(OC(c1ccccc1)c1ccccc1)C2` (stereo unspecified), for which the Potency result was “inactive”. As to `NS(=O)(=O)c1ccc(-n2nc(C(F)(F)F)cc2-c2ccc(Cl)cc2)cc1`, the Potency entry was “inactive”. As for `NCCCNCCCCNCCCN`, the entry is “inactive”; as for `N[C@H](C(=O)O)c1cc(O)cc(O)c1`, “inactive”; as for `N[C@@H](Cn1ccc(=O)c(O)c1)C(=O)O`, “inactive”. Then `COc1cc(OC)c(/C=C2/C(=O)Nc3ccccc32)c(OC)c1`, with 11 µM (active); and `O=C(c1ccc2c(c1)OCCO2)N1CCCCC1`, with “inactive”; and `CNC(=O)c1cc2c(cn1)[nH]c1ccccc12`, with “inactive”. As for `CN1CCc2ccccc2Cc2[nH]c3ccccc3c2CC1`, the entry is “inactive”; as for `C[C@H](NC(=O)/C(C#N)=C/c1ccc(O)c(O)c1)c1ccccc1`, “inactive”; as for `Oc1cc2c(cc1O)C(c1ccccc1)CNCC2` (stereo unspecified), “inactive”.

As to `COc1cc(N)c(Cl)cc1C(=O)OCCN1CCCCC1`, the Potency result is “inactive”. Turning to `Oc1ccc(-c2nc(-c3ccc(F)cc3)c(-c3ccncc3)[nH]2)cc1`, the Potency entry is “inactive”. `C[C@](Cc1ccc(O)c(O)c1)(NN)C(=O)O`: the Potency entry was “inactive”. As for `CSc1ccccc1N1CCN(CCCCCC(=O)NC2CCCc3ccccc32)CC1` (stereo unspecified), the figure is 10.2 µM (active). As to `NCCCC(=O)O`, the Potency result was “inactive”.

For the molecule `COc1ccc(Br)cc1S(=O)(=O)NC(=O)/C=C/c1ccccc1Cc1ccc2ccccc2c1`, the Potency entry is “inactive”. As for `O=c1[nH]c2ccccc2c2ccccc12`, the entry is “inactive”; as for `Oc1ccc2ccccc2c1SSc1c(O)ccc2ccccc12`, “inactive”; as for `CSc1nc(N)c2ncn([C@@H]3O[C@H](COP(=O)(O)OP(=O)(O)O)C(O)[C@H]3O)c2n1` (stereo partly specified), “inactive”. As for `CN(C)CCCC1(c2ccc(F)cc2)OCc2cc(C#N)ccc21` (stereo unspecified), the entry is “inactive”.
